# Assays:
# Experiment in all cases: protein binding microarray; high values mean tight binding
# Conditions in all cases: dsDNA, one strand shown
# [1] = target: RELARELA (p65 homodimer) (Homo sapiens, UniProt Q04206 1-307)
# [2] = target: p50p50 homodimer (Homo sapiens, UniProt P19838 7-356)
# [3] = target: T1, p52p52 homodimer (Homo sapiens, UniProt Q00653 4-332)
# T1 sequence: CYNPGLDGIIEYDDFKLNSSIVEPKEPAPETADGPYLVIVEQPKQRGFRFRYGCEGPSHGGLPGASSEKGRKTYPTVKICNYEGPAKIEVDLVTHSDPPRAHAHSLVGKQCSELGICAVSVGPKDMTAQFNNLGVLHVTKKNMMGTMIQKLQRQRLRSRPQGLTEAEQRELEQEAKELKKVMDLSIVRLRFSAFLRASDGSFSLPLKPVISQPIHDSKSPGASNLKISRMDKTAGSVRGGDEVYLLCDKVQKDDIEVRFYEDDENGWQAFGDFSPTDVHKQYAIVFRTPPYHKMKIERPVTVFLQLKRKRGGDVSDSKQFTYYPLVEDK
# [4] = target: RELA (p65) subunit of heterodimer;p50 subunit (Homo sapiens;Homo sapiens, UniProt Q04206;P19838 1-307;7-356)
# [5] = target: RELA (p65) subunit of heterodimer;p52 subunit (Homo sapiens;Homo sapiens, UniProt Q04206;Q00653 1-307;4-332)
# [6] = target: RELB subunit;p50 subunit (Homo sapiens;Homo sapiens, UniProt Q01201;P19838 120-401;7-356)
# [7] = target: T2, RELB subunit;p52 subunit (Homo sapiens;Homo sapiens, UniProt Q01201;Q00653 120-401;4-332)
# T2 sequence 1: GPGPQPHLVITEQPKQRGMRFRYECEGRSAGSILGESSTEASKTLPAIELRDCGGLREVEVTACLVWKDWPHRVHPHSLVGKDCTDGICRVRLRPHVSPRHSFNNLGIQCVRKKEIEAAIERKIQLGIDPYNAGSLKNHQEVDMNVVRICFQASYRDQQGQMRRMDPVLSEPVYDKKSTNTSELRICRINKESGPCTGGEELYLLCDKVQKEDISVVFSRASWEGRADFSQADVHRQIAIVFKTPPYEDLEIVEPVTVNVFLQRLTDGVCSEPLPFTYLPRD
# T2 sequence 2: T1 sequence
# [8] = target: C-Rel subunit;p50 subunit (Homo sapiens;Homo sapiens, UniProt Q04864;P19838 1-285;7-356)
# [9] = target: T3, C-Rel subunit;p52 subunit (Homo sapiens;Homo sapiens, UniProt Q04864;Q00653 1-285;4-332)
# T3 sequence 1: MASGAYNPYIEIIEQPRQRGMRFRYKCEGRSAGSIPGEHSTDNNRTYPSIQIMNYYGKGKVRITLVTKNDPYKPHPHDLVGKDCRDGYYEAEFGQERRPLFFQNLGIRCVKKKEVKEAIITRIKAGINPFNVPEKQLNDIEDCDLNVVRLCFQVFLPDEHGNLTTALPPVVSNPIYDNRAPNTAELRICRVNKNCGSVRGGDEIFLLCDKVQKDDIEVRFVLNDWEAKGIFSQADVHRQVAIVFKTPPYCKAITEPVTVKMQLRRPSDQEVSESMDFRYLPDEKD
# T3 sequence 2: T1 sequence
# Sequence of p50p50 homodimer (P19838 7-356): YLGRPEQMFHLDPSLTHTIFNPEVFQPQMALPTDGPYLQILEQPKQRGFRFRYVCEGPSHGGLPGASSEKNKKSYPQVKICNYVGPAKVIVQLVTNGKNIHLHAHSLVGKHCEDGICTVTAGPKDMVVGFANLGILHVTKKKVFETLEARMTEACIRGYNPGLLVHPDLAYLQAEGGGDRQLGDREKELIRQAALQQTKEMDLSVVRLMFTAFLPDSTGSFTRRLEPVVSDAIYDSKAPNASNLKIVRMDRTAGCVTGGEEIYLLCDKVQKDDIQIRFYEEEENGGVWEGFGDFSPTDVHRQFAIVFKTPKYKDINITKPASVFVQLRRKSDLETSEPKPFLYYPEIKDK
# Sequence of RELARELA (p65 homodimer) (Q04206 1-307): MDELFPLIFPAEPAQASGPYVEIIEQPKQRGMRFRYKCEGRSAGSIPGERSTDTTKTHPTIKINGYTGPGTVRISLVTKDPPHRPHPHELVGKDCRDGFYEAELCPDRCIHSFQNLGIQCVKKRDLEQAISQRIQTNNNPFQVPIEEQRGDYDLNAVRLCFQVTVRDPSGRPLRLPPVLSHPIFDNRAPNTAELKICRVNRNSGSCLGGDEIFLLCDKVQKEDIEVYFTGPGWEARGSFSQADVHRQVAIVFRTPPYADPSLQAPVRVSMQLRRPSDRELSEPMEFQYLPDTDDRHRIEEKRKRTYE
# Sequence of RELA (p65) subunit of heterodimer;p50 subunit (Q04206 1-307, chain 1 of 2): as the sequence (Q04206 1-307) above
# Sequence of RELA (p65) subunit of heterodimer;p50 subunit (P19838 7-356, chain 2 of 2): as the sequence (P19838 7-356) above
Sequence,binding signal [1] [z-score],binding signal [2] [z-score],binding signal [3] [z-score],binding signal [4] [z-score],binding signal [5] [z-score],binding signal [6] [z-score],binding signal [7] [z-score],binding signal [8] [z-score],binding signal [9] [z-score]
AGAAGTCTCCT,-0.456,-1.85,-0.738,-0.94,-0.879,-0.942,-0.985,-1.36,-0.926
GGGGAATTCCC,4.86,2.07,3.41,3.6,3.73,3.87,3.85,3.14,4.19
CAGGACTTCCT,-0.0226,-0.664,-0.608,-0.403,-0.542,-0.897,-0.842,-0.448,-0.475
AAGGATATCCT,-0.125,-1.04,-0.548,-0.853,-0.906,-0.945,-0.859,-1.41,-0.843
GAGGGCACCCT,-0.976,-1.27,-0.651,-0.906,-0.74,-0.75,-0.795,-1.04,-0.757
GAATTTGTCCC,1.3,0.832,0.9,1.01,0.944,0.998,0.873,1.27,0.573
AGATAAGTCCC,0.485,1.11,0.806,1.13,0.806,1.2,0.954,0.899,0.335
AGAATTGTCCC,0.95,0.906,0.873,0.803,0.85,0.82,0.675,0.87,0.604
GAAGGCCCCCC,-1.44,0.635,0.244,0.456,0.62,0.366,0.671,0.408,0.0615
CGATAGCCCCC,-0.556,0.93,0.275,0.352,0.57,0.492,0.523,0.288,0.258
GGAGGAGTCCC,0.299,0.853,0.586,0.889,0.831,0.725,0.409,0.717,0.541
AGATAAGCCCT,-0.464,-1.05,-0.697,-0.764,-0.927,-1.1,-0.798,-0.985,-0.712
AGAGATGCCCT,-0.748,-1.63,-0.655,-0.706,-0.889,-1.04,-0.94,-0.882,-0.704
CGATGGATCCT,-0.596,-1.5,-0.616,-1.04,-1,-1.33,-1.12,-1.59,-1.01
AAATGAGTCCT,-0.142,-1.04,-0.602,-0.991,-0.866,-0.889,-0.596,-1.08,-0.769
